Screening data as filed in PubChem.
Shown are actives, neighbours in structure and some others; about 1.7% of the full set was active somewhere.
Vif inh: inhibitors of HIV Vif; AID 602346; HEK293T cells, Vif self-association by quenched fluorescence, imaging, 24 h; inhibition, % at 7.49 µM; actives 0.35% (n = 340,000); in the data active = inhibition above about 50%, passing the limit was not always enough; inconclusive = no clear call, values can overlap the other calls; inactive = below about 31%
N-glyco inh: N-linked glycosylation inhibition; D54 ERlucT glycosylation luciferase reporter, 24 h; percent of 100 nM tunicamycin response; actives 0.23% (n = 360,000); AID 588692; reporter increase, % at 12.5 µM;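 active = mean luciferase reporter signal, scaled so untreated is 0 and the glycosylation-blocking control 100, at or above a set limit in every replicate; inconclusive = mean reaches the limit but not every replicate does; inactive = mean below the limit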;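 note: luciferase carries N-glycosylation sites so blocking glycosylation raises the light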
aDG glyco act: increases alpha dystroglycan glycosylation. Pro5-aDG cells, alpha-DG glycosylation AlphaScreen (IIH6); 0% Pro5, 100% B10-LARGE cell signal. activation, % at 10 µM. actives 0.22% (n = 360,000). AID 624168;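 active = activation of at least 8% versus controls, or a plate z-score of at least 8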;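 note: Pro5 are CHO cells carrying HIG-tagged alpha-DG that lacks glycosylation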
ARNT-TACC3 inh: ARNT/TACC3 interaction disruption; AID 623870; Q9Y6A5; inhibition, % at 9.99 µM; AlphaScreen His-ARNT PAS-B/GST-TACC3 binding, luminescence; TACC3 fragment carries E629A point mutation; actives 0.66% (n = 390,000);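 active = mean inhibition of replicates at least 50% and at least half of replicates each reaching 50%; inconclusive = half or more replicates reach 50% but mean below 50%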
H9c2 protect: modulators protecting cardiomyocytes from myocardial damage; H9c2 cardiomyocytes, H2O2 injury protection, ATPLite, 2 h; actives 0.63% (n = 360,000); protection from H2O2 cell death, % at 20 µM;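 active = compounds giving at least 50% protection of heart cells from peroxide-induced death in the single-dose screen, raw or plate-pattern-corrected value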
Each line names hits and unclear results; the compound was inactive in the other large screens.

c1ccc(C[n+]2cccc3c4ccccc4ccc32)cc1	Vif inh 52.5
Cc1nc2c(ccc3nc(NC(=O)c4ccc5c(c4)OCCO5)sc32)s1	none
COc1ccc(CN(C)C[C@@H]2Oc3c(NC(=O)Nc4ccc5c(c4)OCO5)cccc3C(=O)N([C@H](C)CO)C[C@H]2C)cc1	none (no result: Vif inh, N-glyco inh, aDG glyco act, H9c2 protect)
O=C(NN1C(=O)/C(=C/c2cccnc2)SC1=S)C(c1ccccc1)c1ccccc1	none
CCC(=O)N1[C@@H](CO)[C@@H]2c3ccccc3N(S(=O)(=O)c3ccccc3C)C[C@@H]21	none (no result: Vif inh, N-glyco inh, aDG glyco act, H9c2 protect)
C=CCOc1ccc(CN(C)c2ccc(S(=O)(=O)N3CCN(C)CC3)cc2[N+](=O)[O-])cc1	none
Cc1ccc(NC(=O)CSc2nsc(SCC(=O)Nc3ccc(C)cc3C)c2C#N)c(C)c1	N-glyco inh 29.6 (no result: ARNT-TACC3 inh)
O=C(c1cccc(F)c1)N1C[C@@H]2[C@H](c3ccccc31)[C@H](CO)N2C(=O)c1ccccn1	none (no result: Vif inh, N-glyco inh, aDG glyco act, H9c2 protect)
c1ccc(N2CCN(Cc3nc4ccccc4[nH]3)CC2)nc1	none
O=C1C=C(c2cc3ccccc3s2)C[C@@H](c2ccc(Cl)cc2)C1	none
Cn1c(-c2ccccc2)c(/C=N/NC(=O)c2cccnc2)c2ccccc21	N-glyco inh 47 (no result: ARNT-TACC3 inh)
Cc1nc(N)sc1-c1csc(Nc2cccc(C(=O)O)c2)n1	ARNT-TACC3 inh 52
CSC1=NC(C)(C)C=C(/C=C/c2ccc(Cl)cc2Cl)N1	none
O=C(Nc1nnc(C2=COCCO2)o1)c1ccc([N+](=O)[O-])cc1	ARNT-TACC3 inh 41 (no result: Vif inh, N-glyco inh)
C[C@@H]1CCCCO[C@@H](CN(C)C(=O)NC2CCCCC2)[C@H](C)CN([C@@H](C)CO)C(=O)c2cc(NC(=O)Cc3ccccc3)ccc2O1	none (no result: Vif inh, N-glyco inh, aDG glyco act, H9c2 protect)
Cc1nc2cc(NC(=O)N3CCN(c4ccccn4)CC3)ccc2o1	none
Nc1ccccc1SCC(=O)Nc1ccc(N2CCOCC2)cc1	Vif inh 57
CO[C@H]1CC[C@@H]2CCOc3c(C#N)cccc3C(=O)N(C)C[C@H](C)C(=O)N(C)C[C@@H]1O2	none (no result: Vif inh, N-glyco inh, aDG glyco act, H9c2 protect)
COCCCNC(=S)NNC(=O)c1ccccn1	ARNT-TACC3 inh 67
O=C(COC(=O)c1ccc([N+](=O)[O-])s1)Nc1ccc(Cl)cn1	H9c2 protect 54.8
Fc1ccc(-n2cc(-c3ccccc3)c3c(N4CCOCC4)ncnc32)cc1	H9c2 protect 58.0
C[C@H](CO)N1C[C@H](C)[C@H](CN(C)C(=O)Nc2cccc3ccccc23)Oc2ccc(NS(=O)(=O)c3ccc(Cl)cc3)cc2C1=O	none (no result: Vif inh, N-glyco inh, aDG glyco act, H9c2 protect)
Cc1noc(C)c1COc1ccc(C(=O)NNC(=O)c2ccccc2F)cc1	N-glyco inh 27
O=C1NC(=O)C(c2ccccc2)(C2CCCC2)N1 (stereo not given)	none
COc1cccc(/C=N/NC(=O)C(=O)N/N=C/c2cccc(OC)c2O)c1O	H9c2 protect 66
COC(=O)/C(=C(O)\C=C\c1ccccc1[N+](=O)[O-])c1nc2ccccc2[nH]1	H9c2 protect 68 (no result: ARNT-TACC3 inh)
CCCNC(=O)N(C)C[C@H]1Oc2ncc(-c3ccc(F)cc3)cc2C(=O)N([C@H](C)CO)C[C@@H]1C	none (no result: Vif inh, N-glyco inh, aDG glyco act, H9c2 protect)
NC(=O)CC(NC(=O)c1ccccc1)c1ccc(N2CCCCCCC2)c([N+](=O)[O-])c1 (stereo not given)	none (no result: ARNT-TACC3 inh)
O=c1c(O)c(-c2cccs2)oc2ccc(Cl)cc12	H9c2 protect 74 (no result: Vif inh)
COc1cc(/C=N/NC(=O)c2ccc(N(C)S(=O)(=O)c3ccccc3)cc2)cc(OC)c1OC	none
COc1ccc(C2C3=C(CC(C)(C)CC3=O)Nc3cc4c(cc32)OCO4)cc1 (stereo not given)	none
C[C@@H](NC(=O)/C(C#N)=C/c1ccc(O)c(O)c1)c1ccccc1	H9c2 protect 61.7
C[C@@H]1CN([C@H](C)CO)C(=O)c2cc(NC(=O)Nc3ccccc3)ccc2O[C@@H]1CN(C)Cc1ccc(C(=O)Nc2ccccc2N)cc1	none (no result: Vif inh, N-glyco inh, aDG glyco act, H9c2 protect)
Cc1ccc(C(=O)OCC(=O)Nc2sccc2C(N)=O)cc1NC(=O)c1ccco1	H9c2 protect 94
CC(=O)c1cccc(NC(=O)Nc2ccc3c(c2)N(C)C(=O)CS3)c1	H9c2 protect 52
O=C(c1cccc(F)c1)N1CCCCN2[C@@H](CO)[C@H](c3ccc(-c4ccc(F)cc4)cc3)[C@@H]2C1	none (no result: Vif inh, N-glyco inh, aDG glyco act, H9c2 protect)
Cc1ccn2c(Nc3ccccc3)c(-c3ccccn3)nc2c1	none
COc1ccccc1NC(=S)NN=C(C)c1ccccn1	ARNT-TACC3 inh 64.8
CC(=O)C1C(c2ccccc2Cl)NC(=O)NC1(O)C(F)(F)F (stereo not given)	none
CC1=C(C(=O)Nc2ccc(CC(=O)NCc3ccccc3C)cc2)SCCO1	none
CC(C)C(=O)NC(c1cccs1)c1cc([N+](=O)[O-])c2cccnc2c1O (stereo not given)	ARNT-TACC3 inh 59.8, H9c2 protect 55.6
O=C(Nc1nnc(C2=COCCO2)o1)c1ccc(F)cc1	ARNT-TACC3 inh 50
O=C(C[C@@H]1C=C[C@@H](NC(=O)C2CCOCC2)[C@H](CO)O1)Nc1ccc(-c2ccccc2)cc1	none (no result: Vif inh, N-glyco inh, aDG glyco act, H9c2 protect)
Cc1noc(C)c1NC(=O)N[C@@H]1CC[C@@H](CC(=O)NCc2ccc(Cl)c(Cl)c2)O[C@H]1CO	none (no result: Vif inh, N-glyco inh, aDG glyco act, H9c2 protect)
S=C(Nc1ccc(N2CCOCC2)cc1)Nc1ccc2nc(-c3ccco3)c(-c3ccco3)nc2c1	H9c2 protect 55.8
N#Cc1cc2c(=O)n3ccccc3nc2n(Cc2cccnc2)c1=O	none (no result: Vif inh)
COc1cccc(/C=N/NC(=O)C(=O)NCc2ccco2)c1O	ARNT-TACC3 inh 60
Cc1[nH]n(-c2ccc(Cl)cc2)c(=O)c1/C=N/c1nnc(-c2ccccc2)s1	ARNT-TACC3 inh active
COc1ccc(-c2cnc3c(NC=O)cc(-c4cccc(NS(C)(=O)=O)c4)cn23)cc1OC	H9c2 protect 105.0 (no result: Vif inh, ARNT-TACC3 inh)
FC(F)(F)c1nnc2c(Sc3ccccc3)nc3ccccc3n12	none
COc1ccccc1OCC(=O)N/N=C/C=C/c1ccc([N+](=O)[O-])o1	N-glyco inh 58
COc1cc(-c2ccc3oc(-c4ccsc4)cc(=O)c3c2)cc(OC)c1OC	H9c2 protect 56
COc1cccc(/C=N/Nc2nc(Nc3ccccc3)nc(-n3nc(C)cc3C)n2)c1O	H9c2 protect 74 (no result: Vif inh, ARNT-TACC3 inh)
C[C@H](CO)N1C[C@H](C)[C@H](CN(C)Cc2ccncc2)Oc2ncc(-c3cccc(C#N)c3)cc2C1=O	none (no result: Vif inh, N-glyco inh, aDG glyco act, H9c2 protect)
C[C@H](CO)N1C[C@H](C)[C@H](CN(C)C(=O)c2ccc(F)cc2)OCc2ccccc2-c2ccccc2C1=O	none (no result: Vif inh, N-glyco inh, aDG glyco act, H9c2 protect)
